Test results reported in PubChem BioAssay AID1259415 (National Center for Advancing Translational Sciences (NCATS), 2018).
The campaign covered roughly 410,000 compounds. About 18,000 (4.4%) were called active. Inconclusive results (about 7%) are left out. Cut-off read from the data, not from the text of the source: active = activity change below about -60%; inconclusive = no clear call, values can overlap the other calls; inactive = above about -39%. For the sample, actives were picked, then their nearest neighbours and some compounds at random.

Assay: qHTS Assay for inhibitors of the human cytomegalovirus (HCMV)
Conditions: HFF cells, HCMV-luciferase reporter, 72 h; at 57.5 µM; stronger effect = lower value
In short: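 Two compound doses tested in HFFs infected with HCMV-luciferase, MOI 1 PFU/cell, 72 h at 37C. Lysate luminescence read with OneGlo; data normalized against buffer-only and 10uM Salinomycin inhibitor controls.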
% is set by controls: 0 for no effect and ±100 for the full control effect.

SMILES | activity change, negative = inhibition
COc1ccc(Nc2cc(Sc3ccc(OC)cc3)ncn2)cc1 | -88.8% (active)
CC(C)c1ccc(OCC(=O)N(Cc2ccc(N(C)C)cc2)C2CCS(=O)(=O)C2)cc1 (stereo not drawn) | 7.29% (inactive)
Cc1cc(C)n(CCC(=O)N2CCN(S(=O)(=O)c3ccc(C)c(C)c3)CC2)n1 | -15.9% (inactive)
O=C(c1ccc2c(c1)N(Cc1ccccc1)C(=O)c1ccccc1S2(=O)=O)N1CCC(Cc2ccccc2)CC1 | 4.82% (inactive)
COc1cc(C(=O)NCc2ccncc2)cc(Br)c1OCc1ccccc1 | -62.2% (active)
C=CCC1(C#N)C(=S)NC(C)=C(C(=O)OCC)C1c1ccccc1 (stereo not drawn) | 21.2% (inactive)
CC(C)Oc1ccc(S(=O)(=O)N2CCOCC2)cc1NC(=O)C1CCCC1 | 36.7% (inactive)
CCCn1c(=N)n(CC(O)COc2ccccc2OC)c2ccccc21 (stereo not drawn) | -33.4% (inactive)
O=C(Nc1ccc(Br)cc1)c1ccc(Br)c(S(=O)(=O)NCc2ccccc2)c1 | -106% (active)
CSc1ccc(NC(=O)Cn2nnnc2-c2ccccc2F)cc1 | 13% (inactive)
COc1cccc(N2CC(NS(=O)(=O)c3ccc(Cl)cc3)CC2=O)c1 (stereo not drawn) | -10.8% (inactive)
COc1ccc(/C=C/c2noc(-c3ccccc3O)n2)cc1OC | 63.9% (inactive)
CCC(C)(C)n1nnnc1C(c1cccs1)N1CCN(c2nc3ccccc3s2)CC1 (stereo not drawn) | -76.3% (active)
CCOc1ccc(N2CC(c3nc4ccccc4n3CCOc3ccc(OC)cc3)CC2=O)cc1 (stereo not drawn) | 23.3% (inactive)
O=C1NC(c2cc3c(cc2Cl)OCO3)Oc2ccccc21 (stereo not drawn) | 17.7% (inactive)
O=C(CSc1ccc(-c2ccc(F)cc2)nn1)Nc1ccc2c(c1)OCCO2 | 16.6% (inactive)
Cc1nc2ccn(Cc3cccs3)c(=O)c2cc1C(=O)NCc1ccc(Cl)cc1 | 0.24% (inactive)
CCc1ccc(CN(Cc2ccco2)C(=O)c2ccccc2Cl)cc1 | 33.9% (inactive)
CC(C)c1ccc(NC(=O)C2CCN(c3nc(-c4ccc(C(C)C)cc4)no3)CC2)cc1 | -71.9% (active)
Cc1c(CN2CCC(CO)(CCOc3ccccc3)CC2)[nH]c2ccc(Cl)cc12 | -92.5% (active)
CN(CCCC(=O)Nc1nccs1)S(=O)(=O)c1ccc(Cl)cc1 | -64.7% (active)
COc1cc(NC(=O)Cn2c(=O)n(Cc3ccco3)c(=O)c3oc4ccccc4c32)cc(OC)c1 | -18.5% (inactive)

SMILES | activity change, negative = inhibition
O=C(NCCCO)C(=O)Nc1c2c(nn1-c1ccc(F)cc1)CSC2 | -5.08% (inactive)
Cc1ccc(/C=N/NC(=O)C(NC(=O)c2ccccc2)c2n[nH]c(=O)c3ccccc23)cc1 (stereo not drawn) | 19.8% (inactive)
COc1ccccc1/C=C1\SC(=O)N(CCC(=O)N(C)C2CCS(=O)(=O)C2)C1=O (stereo not drawn) | -7.61% (inactive)
CCc1cc2c(NC(Cc3ccccc3)C(=O)O)ncnc2s1 (stereo not drawn) | 32.8% (inactive)
Cc1ccc(S(=O)(=O)N2CCN(c3ncnc4ccccc34)CC2)cc1 | -87.3% (active)
CCOC(=O)Nc1ccc2c(c1)N(C(=O)CCN1CCN(CCO)CC1)c1ccccc1CC2 | -20.5% (inactive)
Cc1ccc(-c2csc(NC3OC(=O)c4ccccc43)n2)cc1 (stereo not drawn) | 0% (active)
C=CCNc1ncnc2ccc(Br)cc12 | -60.6% (active)
CCN(CCCNC(=O)Cn1ncc2c3ccccc3n(C)c2c1=O)Cc1ccccc1 | -7.87% (inactive)
CCOc1ccc(NC(=O)c2cc(S(=O)(=O)N3CCCC3)c[nH]2)cc1 | -31.5% (inactive)
CC(C)NC(=O)C(=O)NCCCOC(C)C | -7.97% (inactive)
CCN(CCCNC(=O)c1cc2cc3cc(OC)ccc3nc2s1)c1ccccc1 | 44.1% (inactive)
COc1cccc(Cn2c(SCc3ccc(C(=O)N4CCC(C)CC4)cc3)nc3ccncc32)c1 | -13.1% (inactive)
CC(=O)Nc1ccc(S(=O)(=O)Nc2cc(C)cn(Cc3ccc(C)cc3)c2=O)cc1 | -7.02% (inactive)
CCOc1cc(/C=C(/C#N)c2ccc(Cl)cc2)cc(Cl)c1OCC(=O)O | -79.4% (active)
Cc1ccc(C)c(NC(=O)c2ccc(OC(=O)c3ccco3)cc2)c1 | 71.3% (inactive)
O=C(COc1ccccc1Cl)Nc1ccccc1C(=O)NC1CC1 | -2.06% (inactive)
Cc1ccc(Cc2cnc(NC(=O)/C(C#N)=C/c3ccc(-c4cccc([N+](=O)[O-])c4)o3)s2)cc1 | -61.6% (active)
CC1=Nc2cc(C(=O)NCc3ccc(C)cc3)ccc2Sc2ccc(Cl)cc21 | -34.6% (inactive)
O=C(Nc1ccc2c(c1)OCO2)c1cc(-c2cccc(Cl)c2)on1 | 11.5% (inactive)
COc1ccc(C2Nc3ccccc3C(=O)N2c2ccc(Cl)cc2)cc1Cn1cc([N+](=O)[O-])cn1 (stereo not drawn) | 8.39% (inactive)
CCC(=O)Nc1ccccc1-c1nc2ccccc2n(CC(=O)Nc2ccc(C)c(C)c2)c1=O | 4.84% (inactive)

SMILES | activity change, negative = inhibition
Cc1ccc2c(c1)c1ncnc(N3CCc4ccccc4C3)c1n2C | 110% (inactive)
Cc1ccc(CNC(=O)CSC2=Nc3ccccc3C3=NC(C)C(=O)N23)cc1 (stereo not drawn) | -13.2% (inactive)
COc1cc(Cl)cc(C2NC(=O)NC(C)=C2C(=O)NCc2ccccc2)c1O (stereo not drawn) | 3.06% (inactive)
Cc1noc(C)c1C(=O)NC(C)c1ccc2c(c1)OCO2 (stereo not drawn) | 59.8% (inactive)
C#Cc1ccc(NC(=O)C2(C)CCN2C(=O)Cc2ccc(-c3ccccc3)cc2)cc1 (stereo not drawn) | -83.5% (active)
Cc1ccccc1OCCC(=O)OCC(=O)NC(C)c1ccccc1 (stereo not drawn) | 145% (inactive)
O=C(C1CC(=O)N(c2ccc(Br)cc2)C1)N1CCCC1 (stereo not drawn) | -23.4% (inactive)
Cc1ccc(O)c(NC(=O)CCS(=O)(=O)c2nc(-c3ccc4c(c3)OCO4)cc(C(F)(F)F)n2)c1 | 14.6% (inactive)
O=C(CCn1ccc2cc(S(=O)(=O)N3CCCC3)ccc21)NCc1cccc(Cl)c1 | -10.7% (inactive)
O=C(Nc1ncc2c(n1)-c1ccccc1OC2)c1ccc(Cl)cc1 | 16.2% (inactive)
COc1cccc(-c2nnc3n(CCc4ccccc4)c(=O)c4ccccc4n23)c1O | 2.64% (inactive)
Cc1ccc(C)c(N2CCN(c3ccc4cc(S(=O)(=O)N5CCC(C)CC5)ccc4n3)CC2)c1 | 19% (inactive)
COC1=CC=C2[C@H]3Cc4ccc(OC)c5c4[C@@]2(CCN3C)C1O5 (stereo partly drawn) | 23.5% (inactive)
O=C(N/N=C/c1ccc(Cl)c(Cl)c1)c1ccc2nc[nH]c2c1 | -65.6% (active)
COc1cccc(CNc2nccn(-c3ccc(OC)c(OC)c3)c2=O)c1 | 13.5% (inactive)
Cc1ccc2oc(=O)c3cnn(CC(=O)NCc4ccccc4Cl)c3c2c1 | -4.14% (inactive)
COCC(C)n1c(SCc2ccc(C(=O)OC)o2)nc2ccccc2c1=O (stereo not drawn) | -23% (inactive)
O=C(CNC(=O)c1ccco1)OCC(=O)c1ccccc1 | 49.6% (inactive)
CCOC(=O)c1c(NC(=O)/C=C/c2ccc(OC)cc2)sc2c1CCC(C)C2 (stereo not drawn) | -22.4% (inactive)
Cc1ccsc1CN(C(=O)c1oc2ccc(Br)cc2c1C)C1CCS(=O)(=O)C1 (stereo not drawn) | 30.1% (inactive)
COc1ccc(C)cc1S(=O)(=O)N(CC(=O)Nc1cccc([N+](=O)[O-])c1)c1ccc(C)cc1 | -7.9% (inactive)
Cc1ccc(C(=O)Nc2cc3c(cc2N2CCCC2)n(C)c(=O)c(=O)n3C)cc1 | 0.153% (inactive)

SMILES | activity change, negative = inhibition
COc1ccc(/C=C/C(=O)Nc2c(C)nn(C)c2C)cc1COc1ccc(Br)cc1 | -35.2% (inactive)
O=c1c(NCc2cccs2)nccn1-c1ccccc1 | 54.2% (inactive)
Brc1ccc2c(c1)NC(c1cccnc1)=NC(c1ccccc1)=N2 | 21.9% (inactive)
O=C(N/N=C/c1ccccc1O)/C(=C/c1ccccc1)CCO | -88.1% (active)
Cn1c(CNC(=O)c2ccco2)nnc1SCC(=O)N1CCN(c2ccccc2)CC1 | 9.34% (inactive)
Cc1ccc(-c2nc(S(=O)(=O)c3ccc(C)cc3)c(N3CCCCCC3)o2)cc1 | -3.36% (inactive)
CN(CCNC(=O)c1cc2c(-c3ccccc3F)nn(C)c2s1)C1CCCCC1 | -6.98% (inactive)
Cc1ccc(Cl)cc1NC(=O)Cc1ccc(-n2c(C)nc3cccnc32)cc1 | 0% (inactive)
CCS(=O)(=O)n1nc(-c2ccccc2)nc1SCc1ccccc1 | 138% (inactive)
CSc1nn(Cc2cccc(C)c2)c(N)c1S(=O)(=O)c1ccccc1 | -39.1% (inactive)
CN(C1CCS(=O)(=O)C1)S(=O)(=O)c1ccc2ccccc2c1 (stereo not drawn) | -24.3% (inactive)
COc1cccc2cc(-c3nc(Cl)c4c5c(sc4n3)CC(C)CC5)c(=O)oc12 (stereo not drawn) | 7.76% (inactive)
CC(c1ccccc1)n1c(NCCCn2ccnc2)nc2c1c(=O)[nH]c(=O)n2C (stereo not drawn) | 97.4% (inactive)
CCOC(=O)CSc1ccccn1 | -102% (active)
O=C(CCNC(=O)c1ccc(Cl)cc1)NC1CCCc2ccccc21 (stereo not drawn) | -82% (active)
Cc1ccc(SCC(=O)Nc2ccc3oc(-c4ccccc4C)nc3c2)cc1 | 73.5% (inactive)
COCCCNC(=O)[C@H]1N2C(=O)c3ccccc3C2SC1(C)C (stereo partly drawn) | 36.2% (inactive)
CCc1ccc(NC(=O)CCS(=O)(=O)c2cc3c(cc2Cl)NC(=O)CO3)cc1 | 4.24% (inactive)
CCOc1ccc(NC(=O)C(=O)NCCc2csc3nc(-c4ccccc4F)nn23)cc1 | 18.8% (inactive)
N#Cc1ccc(CSc2ncccn2)cc1 | 4.06% (inactive)
C=CCC(C(=O)c1ccccc1)[N+](C)(C)CC=C (stereo not drawn) | 12.4% (inactive)
Cc1cccc(NC(=O)NC2(C)CCS(=O)(=O)C2)c1 (stereo not drawn) | 14.3% (inactive)
